# Assay results: the supplement of paper PMC8728848
# About 410 targets per protein were measured; listed, in parts, are those with the strongest signals and a random draw of the rest.
# B1: SBD (Rhizopus oryzae), P07683 (protein)
# chain: ASIPSSASVQLDSYNYDGSTFSGKIYVKNIAYSKKVTVVYADGSDNWNNNGNIIAASFSGPISGSNYEYWTFSASVKGIKEFYIKYEVSGKTYYDNNNSANYQVS
# What was measured:
# Assay in all cases: glycan array binding signal (z-score within array); higher = stronger binding
# Settings in all cases: glycan notation: IUPAC condensed, linker removed
# [1] = target: Neu5Ac(a2-3)Gal(b1-4)GlcNAc(b1-3)Gal(b1-4)[Fuc(a1-3)]GlcNAc
# Procedure, shortened: (§1)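 The binding signal is a Z-score computed within each array. Data were drawn from 3228 arrays in the Consortium for Functional Glycomics database, restricted to those with a known protein sequence. Scores were averaged over arrays of the same protein sequence at different concentrations or buffers, and over linkers, and negative values can be taken as non-binding.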
# [2] = target: Neu5Ac(a2-3)Gal(b1-4)[Fuc(a1-3)]GlcNAc(b1-3)GalNAc
# Procedure, shortened: as §1
# [3] = target: Neu5Ac(a2-6)Gal(b1-4)GlcNAc(b1-2)Man(a1-3)[Gal(b1-4)GlcNAc(b1-2)Man(a1-6)]Man(b1-4)GlcNAc(b1-4)GlcNAc
# Procedure, shortened: as §1
# [4] = target: Neu5Ac(a2-6)Gal(b1-4)GlcNAc(b1-2)Man(a1-6)[GlcNAc(b1-2)Man(a1-3)]Man(b1-4)GlcNAc(b1-4)GlcNAc
# Procedure, shortened: as §1
# [5] = target: Neu5Ac(a2-6)GlcNAc(b1-4)GlcNAc
# Procedure, shortened: as §1
# [6] = target: Neu5Ac9Ac(a2-6)Gal(b1-4)GlcNAc
# Procedure, shortened: as §1
binder,measurement,setting,value
B1,glycan array binding signal (z-score),[1],-0.067
same,glycan array binding signal (z-score),[2],3.37
same,glycan array binding signal (z-score),[3],-0.457
same,glycan array binding signal (z-score),[4],0.349
same,glycan array binding signal (z-score),[5],0.158
same,glycan array binding signal (z-score),[6],-0.195
